Sampled rows, rich in hits. Any-hit rate of the full collection: about 15%.
Gal4-VP16 FLuc: VP16 counterscreen qHTS for inhibitors of ROR gamma transcriptional activity; Drosophila S2 Gal4-VP16 UAS-luciferase, luminescence, 20 h; 310,000 tested, 3.5% active; Potency, µM (top dose mostly 53.6 µM), for the others: at the highest dose activity, negative = inhibition, most hits filed as inhibitors;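 also: Gal4-VP16 expression switched on by copper sulfate through the metallothionein promoter; nearly all actives have a fitted effect of over 50% in size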
TDP1 cell noCPT: qHTS for Inhibitors of human tyrosyl-DNA phosphodiesterase 1 (TDP1): qHTS in cells in absence of CPT | DT40 Tdp1-/- hTDP1 cells, no CPT, ATP luminescence, 48 h | Potency, µM (titrated, usually from 46.2 µM), for the others: at the highest dose activity change, negative = growth inhibition, hits mostly inhibitors | 420,000 tested, 15% active; also: nearly all actives have a fitted effect of over 55% in size
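DT40 Tdp1-/-;hTDP1 cells, no CPT (DMSO vehicle only), 400 cells/well; compounds pin-transferred; ≥48 hr, 37 °C; CellTiter-Glo 30 min RT dark, luminescence read.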
TDP1 cell CPT: qHTS for Inhibitors of human tyrosyl-DNA phosphodiesterase 1 (TDP1): qHTS in cells in presence of CPT. 420,000 tested, 12% active. chicken DT40 Tdp1-/-;hTDP1 cells + 20 nM CPT, ATP luminescence, 48 h. AID 686979, 2013. Potency, µM (series often up to 46.2 µM), for inactives: at the highest dose activity change, negative = growth inhibition, most hits filed as inhibitors; also: nearly all actives have a fitted effect of over 55% in size
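Cell growth measured by CellTiter-Glo luminescence after a minimum 48 h, 37 C compound exposure with 20 nM CPT in Tdp1-knockout DT40 cells stably expressing hTDP1, seeded 400/well; qHTS titration format.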
ALOX12 inh: Primary qHTS assay for inhibitors of human arachidonate 12S-lipoxygenase (ALOX12): Round 2; 580,000 tested, 1.1% active; purified 12hLO, xylenol orange hydroperoxide absorbance; Potency, µM (series often up to 108 µM), without a hit: top-dose activity change, negative = inhibition, most hits filed as inhibitors
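Purified human 12hLO (150 nM final) in 25 mM Hepes, 0.01% Triton X-100, pH 7.0 was preincubated 15 min at room temperature with compound. Then 40 uM arachidonic acid was added, 30 min. Hydroperoxide was read by Fe-XO absorbance ratio 573/405 nm.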
RORgamma inh: qHTS for inhibitors of ROR gamma transcriptional activity | Drosophila S2 Gal4-RORgamma UAS-luciferase reporter, 20 h | Potency, µM (top dose mostly 53.6 µM), inactives show at the highest dose activity change, negative = inhibition, usual class: inhibitors | 310,000 tested, 5.4% active; also: nearly all actives have a fitted effect of over 60% in size
Target sequence (P51450 whole entry, looked up, the tested form may be a part): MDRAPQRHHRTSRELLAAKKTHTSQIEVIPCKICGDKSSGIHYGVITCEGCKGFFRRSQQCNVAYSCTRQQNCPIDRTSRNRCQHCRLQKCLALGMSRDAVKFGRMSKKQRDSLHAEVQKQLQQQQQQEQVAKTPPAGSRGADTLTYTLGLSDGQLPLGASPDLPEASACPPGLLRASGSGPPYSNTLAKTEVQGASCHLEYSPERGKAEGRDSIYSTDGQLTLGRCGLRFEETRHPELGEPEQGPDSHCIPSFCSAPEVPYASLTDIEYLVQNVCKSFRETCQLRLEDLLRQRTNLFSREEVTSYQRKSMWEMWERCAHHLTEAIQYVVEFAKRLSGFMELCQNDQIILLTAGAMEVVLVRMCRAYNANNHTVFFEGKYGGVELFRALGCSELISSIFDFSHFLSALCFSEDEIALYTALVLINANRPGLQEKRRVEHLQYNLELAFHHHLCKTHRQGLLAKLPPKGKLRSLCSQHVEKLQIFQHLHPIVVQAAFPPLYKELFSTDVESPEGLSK
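ROR gamma transcriptional activity was tracked as Gal4-UAS luciferase output in stably transfected Drosophila Schneider cells, with compound added 1 hr before 700 uM copper sulfate induction and a 20 hr ambient-temperature incubation.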
ELG1 repair inh: qHTS screen for small molecules that inhibit ELG1-dependent DNA repair in human embryonic kidney (HEK293T) cells expressing luciferase-tagged ELG1. HEK293T ELG1-luciferase reporter, luminescence, 16 h; DNA damage induced by 5-fluorouridine. Potency, µM (top dose mostly 46.1 µM), for inactives: top-dose activity change, negative = inhibition, actives largely listed as inhibitors. 330,000 tested, 2.3% active. AID 504467, 2011; also: nearly all actives have a fitted effect of over 55% in size
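Quantitative HTS, concentration-response format. 2,000 cells/well co-treated with 5-fluorouridine and compound, 16 hr in 5% CO2 at 37 °C; ONE-Glo luminescence read after 30 min.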
* = called active by the depositor; ? = inconclusive; · = not tested or not shown; [ ] = another dose, or the depositor's remark. Calls follow the shape of the dose curve; as a rule, active = well fitted curve in the direction sought with a large enough effect; inconclusive = small, poorly fitted or top-dose-only effect, or another doubt; inactive = no such curve, though single readings can be large; an effect the other way counts as inactive or inconclusive. % is scaled to controls: 0 for no effect and ±100 for the full control effect; potency is read from the fitted curve at half-maximal effect.

SMILES | Gal4-VP16 FLuc | TDP1 cell noCPT | TDP1 cell CPT | ALOX12 inh | RORgamma inh | ELG1 repair inh
CC(C)(C)[C@H]1COC(=O)[C@H](NC(=O)OCC2c3ccccc3-c3ccccc32)C/C=C\C[C@@H](CC(=O)N[C@@H](CO)Cc2ccccc2)C(=O)N1 | · | ? | 7.31µM* | -17.1% | · | ?
COc1ccc2c(c1)C1C=CCC1C(c1cc3c(cc1Br)OCO3)N2 (configuration not stated) | -0.9% | 18.4µM* | ? | -15.4% | -11.8% | -8.1%
Cc1ccc(C2NC(c3ccc4c(c3)OCO4)=CC(c3cc(Br)ccc3O)N2)cc1 (configuration not stated) | · | 4.47µM* | 7.94µM* | · | · | ·
CCOC(=O)C1CCCCN1C(=O)CCc1c(C)nc2cc(-c3ccccc3)nn2c1C (configuration not stated) | -4.2% | 4.11µM* | 3.66µM* | -2.8% | ? | ?
COc1ccccc1N(CC(=O)NCCSCc1ccccc1)S(=O)(=O)c1ccccc1 | · | 23.1µM* | ? | -3.8% | · | ·
CCCCNc1nc2c(c(=O)n(C)c(=O)n2C)n1Cc1ccccc1Cl | · | · | · | 27.8% | · | ·
Cc1ccc(CN2CCN(Cc3c[nH]c4ccccc34)CC2CCO)o1 (configuration not stated) | 1.0% | ? | 7.31µM* | -2.3% | 0.8% | -0.9%
Cc1cc(C)[n+](C)n1-c1ccccc1 | · | · | · | 17.8µM* | · | ·
CCc1ncn2ccn(Cc3ccccc3F)c(=O)c12 | · | · | · | 46.7% | · | ·
Cc1c(/C=N/NC(=O)c2cc(=O)[nH]c(=O)[nH]2)c2ccccn2c1C(=O)c1ccccc1 | 9.5% | -0.4% | -6.9% | 9.0% | 0.5% | -1.6%
COc1ccccc1NS(=O)(=O)c1cc(N/C(=N\S(=O)(=O)c2ccccc2)c2ccc(F)cc2)ccc1Cl | -0.5% | · | 18.4µM* | -2.4% | ? | ?
CCN1CCN(c2oc(-c3ccccc3C)nc2S(=O)(=O)c2ccccc2)CC1 | · | 18.4µM* | ? | ? | · | -0.3%
Cc1ccc(C)c(C(=O)COC(=O)c2cc(=O)c3ccccc3o2)c1 | · | · | · | -15.7% | · | ·
COc1cc(CNCCN(C)C)c(Br)cc1OCC(=O)NCc1ccccc1 | 0.9% | -24.9% | -6.5% | 1.0% | -1.6% | 21.8%
COc1ccc(CNC(=O)C2Cc3c(-c4ccc5c(c4)OCO5)ccnc3O2)cc1OC (configuration not stated) | · | 11.6µM* | 18.4µM* | -2.8% | · | ·
COc1cc(OC)c(C(=O)OCC(=O)NC23CC4CC(CC(C4)C2)C3)cc1OC | · | -24.9% | ? | 16.4% | · | -2.9%
C=CCc1ccc(O)c(-c2ccc(O)c(CC=C)c2)c1 | 22.4µM* | 18.4µM* | ? | ? | ? | -13.0%
COc1ccc(-c2ccc3c(c2)C(=O)N2CCN(C(=O)COc4ccccc4)C[C@@H]2C(=O)N3)cc1 | · | · | · | 9.2% | · | ·
O=c1c2ccccc2[nH]c2ccc(O)cc12 | -2.3% | -25.1% | 16.1% | ? | -3.0% | ?
CN(C)CCNc1nc2c(c(=O)n(C)c(=O)n2C)n1Cc1ccc(Cl)cc1 | · | · | · | 5.6% | · | ·
O=C(NC1CCCCCC1)C1CCN(C(=O)N2CCOc3ccc(Cl)cc32)CC1 | · | ? | 25.9µM* | -14.9% | · | ·
Cc1ccc(S(=O)(=O)N2[C@@H](c3ccc(F)cc3)C(C(=O)O)=CC[C@H]2c2cccc(C)c2)cc1 | · | 3.9% | 7.3% | -34.1% | · | 6.5%
c1cnc(N2CC[C@H](c3nnc(-c4ccncc4)o3)C2)nc1 | · | · | · | 48.1%[176 µM] | · | ·
COc1ccc2[nH]cc(CCNC(=O)c3ccc(N4CC5CC(C4)[C@H]4CCCC(=O)N4C5)nc3)c2c1 (some centres not stated) | · | · | · | 24.9% | · | ·
CC(C)(C)c1ccc(C(=O)Nc2ccc(C(=O)OCc3cc(=O)n4ccsc4n3)cc2)cc1 | · | 20.6µM* | 20.6µM* | -15.9% | · | ·
SMILES | Gal4-VP16 FLuc | TDP1 cell noCPT | TDP1 cell CPT | ALOX12 inh | RORgamma inh | ELG1 repair inh
CCOC(=O)N1CCN(C(=O)c2ccc(Cn3c(=S)[nH]c4ccc(Br)cc4c3=O)cc2)CC1 | 14.1µM* | 1.03µM* | 5.17µM* | 2.3% | ? | 7.3µM*
CCCOc1ccc(-c2nc(=S)[nH][nH]2)cc1 | -26.1% | -5.7% | -18.7% | ? | 0.0% | ?
C=CCn1c(-c2ccco2)n[nH]c1=S | ? | 5.3% | -0.4% | ? | 10µM* | -3.3%
Cc1cccc2sc(N(Cc3cccnc3)C(=O)CCOc3ccccc3)nc12 | · | ? | ? | -16.7% | · | ·
Cc1cc(C(O)c2ncc(-c3ccccc3)[nH]2)ccc1F (configuration not stated) | · | ? | 16.4µM* | · | · | ·
Clc1ccc(-c2cc(-c3nnc4n3CCCCC4)c3ccccc3n2)cc1 | 3.16µM* | ? | ? | 16.1% | ? | 22.3%
Cn1c(=O)n(C)c2cc(N3CCOCC3)c(NS(=O)(=O)c3ccc(Cl)cc3)cc21 | · | 13µM* | ? | 3.0% | · | ·
COc1ccc(-n2c(-c3ccc(F)cc3)cnc2SCC(=O)NCc2ccco2)cc1 | 14.9% | -29.7% | -17.9% | -13.2% | 6.4% | 14.2%
O=C(NC1(Cc2ccccc2)CCN(CCc2cccs2)C1=O)c1ccccc1 (configuration not stated) | · | ? | 25.9µM* | 13.5% | · | ?
CC(C)CNC(=O)C(C)(C)Oc1nn(CC2CC2)c2ccc(CN3CCCC3)cc12 | · | · | · | 10.8%[176 µM] | · | ·
COc1cccc(-c2cnc3c(NC=O)cc(-c4cccc(NC(C)=O)c4)cn23)c1 | · | 20.6µM* | 18.4µM* | -11.5% | · | ·
Cc1ccc(NC2(c3nnnn3-c3ccc(C)cc3)CCCC2)cc1 | · | · | · | -6.0% | · | ·
CC1(C(=O)Nc2ccc3nc[nH]c3c2)CCN1C(=O)c1ccccc1CCc1ccccc1 (configuration not stated) | · | ? | ? | -4.2% | · | ·
Cc1cc(OCC(=O)N2CCOCC2)ccc1NC(=O)c1ccccc1C | ? | -4.3% | -17.2% | 474.8% | 10µM* | ?
CCc1ccccc1NC(=S)NC1CC2CCC(C1)N2Cc1ccc(F)cc1 (configuration not stated) | ? | -20.3% | ? | ? | 7.08µM* | 5.2%
CN(C)S(=O)(=O)c1ccc(NC(=S)NC(=O)Cc2ccccc2)cc1 | 10.4% | -10.3% | -22.6% | ? | -18.5% | 6.3%
CCOC(=O)c1cnc(N2CC3CCC(C2)N3CC(F)(F)F)s1 | · | · | · | 0.4%[6.33 µM] | · | ·
O=C(c1nccs1)c1cccnc1N1CCNCC(O)C1 (configuration not stated) | · | · | · | 73.8% | · | ·
CCCNC(=O)CN1C(=O)c2c(c3ccccc3n2C)C1c1ccc(OC)cc1 (configuration not stated) | · | 13µM* | ? | -13.0% | · | ·

Screening results as filed in PubChem.
